Screens as filed in PubChem.
Sampled rows, rich in hits. Any-hit rate of the full collection: about 2.6%.
PAD4 inh = blocks human protein arginine deiminase 4; Q9UM07; recombinant PAD4, RCA probe fluorescence polarization; inhibition, % at 6.36 µM; hit rate 0.41% among 330,000; AID 485272;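 active = percent inhibition above a cutoff equal to the mean of all tested compounds plus 3 SD, cut at about 15% in these data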;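 note: 0% = PAD4 with RCA probe and DMSO and 100% = probe without PAD4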
PRMT1 FP inh = PRMT1 (human) inhibition, primary screen | inhibition, % at 2.79 µM | recombinant PRMT1, activity-based probe fluorescence polarization | hit rate 1.3% among 370,000 | Q99873;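 active = inhibition above about 21% made by adding two undisclosed values, limit read from the data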
TCR-CD3 inh = inhibitors of human TCR-CD3 interaction; TAMRA-labeled TCR probe fluorescence, biochemical; inhibition, % at 9.4 µM; hit rate 0.37% among 360,000; AID 651800; in the data active = inhibition above about 19%;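 note: recombinant mutant TCR 2C K166C tagged with TAMRA read by polarization; 0% = receptor in buffer alone and 100% = receptor with positive control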
SIAE primary = blocks human sialic acid acetylesterase | Q9HAT2 | AID 1053197 | SIAE FP-Rh probe binding, fluorescence polarization | inhibition, % at 9.66 µM | hit rate 0.69% among 370,000;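 active = inhibition above a cutoff: mean of compounds within the control limits plus 3 SD of those, cut at about 17% in these data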;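 note: 0% = plate median of compound wells and 100% = probe without SIAE protein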
Target sequence (Q9HAT2 whole entry, looked up): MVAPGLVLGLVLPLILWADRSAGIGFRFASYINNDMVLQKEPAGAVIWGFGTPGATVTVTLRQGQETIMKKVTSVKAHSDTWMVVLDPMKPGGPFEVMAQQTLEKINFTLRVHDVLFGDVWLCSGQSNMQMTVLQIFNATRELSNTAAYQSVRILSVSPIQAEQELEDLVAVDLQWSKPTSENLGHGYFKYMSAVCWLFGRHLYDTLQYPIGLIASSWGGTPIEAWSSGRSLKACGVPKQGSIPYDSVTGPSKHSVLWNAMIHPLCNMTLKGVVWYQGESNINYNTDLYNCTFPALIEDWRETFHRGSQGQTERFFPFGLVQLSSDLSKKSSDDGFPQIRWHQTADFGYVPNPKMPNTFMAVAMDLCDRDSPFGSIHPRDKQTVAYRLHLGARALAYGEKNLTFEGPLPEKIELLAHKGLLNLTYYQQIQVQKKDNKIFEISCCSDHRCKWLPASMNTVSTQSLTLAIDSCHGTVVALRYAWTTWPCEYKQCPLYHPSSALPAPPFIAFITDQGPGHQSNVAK
Fam108B counter = Fam108B inhibition, counter-screen for RBBP9 inhibitors; recombinant Fam108B, FP-Rh probe fluorescence polarization; inhibition, % at 9.51 µM; hit rate 0.33% among 300,000; AID 1947;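 active = inhibition above the screen mean inhibition plus 3 SD, computed separately per campaign, cut at about 18% in these data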;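 note: inhibitors lower polarization as less probe binds the enzyme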
PME-1 primary = blocks human protein phosphatase methylesterase 1; Q9Y570; hit rate 0.53% among 320,000; inhibition, % at 5.9 µM; recombinant PME-1, FP-Rh probe fluorescence polarization;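 active = inhibition above the campaign mean of all compounds plus 3 SD, cut at about 26% in these data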;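 note: competitive labeling of PME-1 active site by serine hydrolase directed probe; 0% = PME-1 with DMSO and 100% = wells lacking PME-1 enzyme; inhibitors block probe labeling so polarization falls and inhibition rises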
PRMT1 confirm = confirmation of human PRMT1 inhibitors | shares compounds with PRMT1 FP inh | recombinant His-PRMT1, activity-based probe fluorescence polarization | inhibition, % at 2.79 µM | hit rate 42% among 3,300 | AID 687036;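 active = mean inhibition across replicates above the hit cutoff derived for the earlier primary screen, cut at about 22% in these data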
The depositor's hits bear a star; . = not tested or not shown.

SMILES	PAD4 inh	PRMT1 FP inh	TCR-CD3 inh	SIAE primary	Fam108B counter	PME-1 primary	PRMT1 confirm
CCOC(=O)C1=NOC(C(=O)Nc2nccs2)(C(=O)C2CC2)C1 (centres undefined)	.	-5	.	4	.	.	.
CNc1ccc(S(=O)(=O)NCC(=O)NCCCc2ccccc2)cc1[N+](=O)[O-]	-4	27*	4	5	2	0	34*
COc1ccccc1N1C(=O)C(Cl)=C(Nc2ccccc2O)C1=O	.	40*	-4	-4	.	.	26*
O=[N+]([O-])c1ccc(NC2CCN(Cc3ccccc3)CC2)c([N+](=O)[O-])c1	-2	-5	7	1	-1	-1	.
CC1=C(C(=O)Nc2ccccc2)C(c2ccc(C)o2)n2c(s/c(=C\c3ccco3)c2=O)=N1 (centres undefined)	.	53*	-2	-4	.	.	-3
O=S(=O)(CCSc1ccccn1)c1nc2ccccc2s1	6	26*	-1	-1	5	-9	13
CCN(CC)c1ccc(/C=N/n2c(-c3ccccc3Br)n[nH]c2=S)cc1	-5	25*	-3	4	-3	2	8
O=C(N/N=C/c1cc2c(cc1Cl)OCO2)c1ccc2c(c1)OCCO2	0	-2	7	-3	1	-25	.
CCCCN1CN2Cc3ccc(C)cc3C2CS1(=O)=O (centres undefined)	.	2	.	-3	.	.	.
CCOC(=O)[C@@]12CN(C(=O)OC(C)(C)C)CC=C1N(Cc1ccc(OC)cc1)C(=O)[C@H]2CC(=O)NCc1ccccc1	.	0	.	4	.	.	.
COc1ccc(C(CCOC(=O)Oc2ccccc2)c2cc(OC)c(OC)c(OC)c2)cc1 (centres undefined)	.	-1	.	4	.	.	.
Oc1ccc(/C=N/n2c(-c3ccco3)csc2=Nc2cccnc2)c(O)c1	-2	29*	3	5	5	20	4
O=C(OCc1ccccc1)[C@H](Cc1ccccc1)NC(=O)[C@@H]1CC=C[C@@H]2CCN(C3CCCCC3)C(=O)[C@@H]21	.	0	.	-9	.	.	.
CCN1C(=O)N/C(=C/c2ccc(C)o2)C1=O	-2	56*	15	7	-3	0	9
COc1cc(/C=C2/C(=O)N(c3ccc(C)c(C)c3)N=C2C)cc([N+](=O)[O-])c1O	-6	0	0	10	16	5	.
COC(=O)[C@H]1C[C@@]2(N3CCCC3)c3ccccc3N[C@H]2N1S(=O)(=O)c1ccc([N+](=O)[O-])cc1	.	1	.	5	.	.	.
O=C1CN(CC(=O)Nc2cccc(Cl)c2Cl)c2ccccc2N1	-5	52*	-9	-8	-3	0	76*
COC(=O)[C@]12C[C@H](CC(=O)N3CCN(C(=O)c4ccco4)CC3)C(=O)N(Cc3ccc(Cl)cc3Cl)C1=C[C@H](COCc1ccccc1)O[C@@H]2C	.	-4	.	-7	.	.	.
O=C(O)CN1C(=O)/C(=C/c2ccc(N3CCCCC3)o2)SC1=S	-1	38*	-4	-2	-252	-103	37*
COc1ccc(C(=O)/C=C2/Sc3cc4c(cc3N2C)OCO4)cc1	5	1	3	-3	3	1	.
COc1cc(F)c(S(=O)(=O)N2CCCN(S(=O)(=O)c3cccc(N)c3)CC2)c(F)c1	.	-2	.	-5	.	.	.
Nc1sccc1C(=O)NCc1ccccc1	.	34*	-12	-13	.	.	16
Cc1ccc2c(c1)C(CS(=O)(=O)NCCc1ccccc1)NC2 (centres undefined)	.	4	.	-3	.	.	.
Cc1ccccc1N1C(=O)CC(Sc2nnc(-c3ccccc3)o2)C1=O (centres undefined)	-3	83*	-8	-4	4	2	68*
CCOC(=O)CC[C@@H]1CC[C@]2(CCCN(Cc3ccc(OC)cc3)C2)O1	.	-6	.	14	.	.	.
SMILES	PAD4 inh	PRMT1 FP inh	TCR-CD3 inh	SIAE primary	Fam108B counter	PME-1 primary	PRMT1 confirm
COC(=O)c1c(-c2cccnc2)csc1NC(=O)c1cc(C)on1	14	29*	0	-3	-1	7	12
N#Cc1c(-c2cccc(Br)c2)cc(-c2ccco2)[nH]c1=O	-10	33*	0	0	-3	-1	10
Cn1ccnc1CN1CCC[C@]2(CC[C@H](CCC#N)O2)C1	.	-4	.	-4	.	.	.
O=C(N/N=C\c1ccc([N+](=O)[O-])o1)c1cncc(Br)c1	-10	34*	19	13	0	4	6
COC(=O)c1c(N2C(=O)CC(Sc3ccccc3C(=O)O)C2=O)sc(C)c1C (centres undefined)	10	64*	-7	-5	-1	3	51*
Cn1nnnc1Sc1ncnc2scc(-c3ccc[nH]3)c12	6	31*	-4	0	.	4	2
CCOC(=O)C1=C(C)N=c2s/c(=C\c3cccc(OCC(=O)O)c3)c(=O)n2C1c1ccccc1OC (centres undefined)	6	7	3	-2	2	1	.
FC(F)(F)c1nc2ccccc2nc1N/N=C\c1ccccc1	-7	25*	-6	8	8	10	0
O=C(CN1C(=O)CC(c2ccco2)Sc2ccccc21)NCc1ccc2c(c1)OCO2 (centres undefined)	2	.	.	.	3	3	.
COc1cccc(CNCCO)c1OCc1ccc(Cl)cc1	2	5	-4	2	2	1	.
N#Cc1ccc(Cn2ccc3ccc(-c4ccc5ccn(Cc6ccc(C#N)cc6)c5c4)cc32)cc1	.	-2	.	-1	.	.	.
O=C(CSC1=Nc2ccccc2C2CC=NN12)Nc1ccc2c(c1)OCO2 (centres undefined)	.	41*	3	2	.	.	28*
Cc1ccnc(NC(c2ccsc2)c2ccc3ccc(C)nc3c2O)c1 (centres undefined)	1	44*	-12	-2	4	-2	50*
CC(NCc1ccco1)C(=O)N1CCN(Cc2ccccc2F)CC1 (centres undefined)	.	1	.	-5	.	.	.
COC(=O)c1cc(NC(=O)c2ccc(OC)cc2)c(=O)oc1C	-5	1	5	1	5	-6	.
COc1ccc(N2C(=NC(=O)C3CCCCC3)SC3CS(=O)(=O)CC32)cc1Cl (centres undefined)	1	-2	0	3	0	-2	.
Cc1ccc(C(=O)NCc2cccnc2)cc1S(=O)(=O)N1CCCCCC1	-2	-4	8	-3	0	1	.
O=C(O)c1cc2cc(S(=O)(=O)O)ccc2cc1O	.	1	7	1	.	.	.
Cc1sc2ncnc(Sc3ccccc3C(=O)Nc3ccc(Br)cc3)c2c1C	10	35*	-1	-12	-14	-13	23*
C=CCN1[C@@H](CC(C)C)COc2cccc(N3CCCC3)c2S1(=O)=O	.	-1	.	3	.	.	.
Cc1nc(C)c(C(=O)Nc2nc3c(C)cccc3s2)o1	-8	13	6	3	13	6	.
COc1ccc(NC(=O)CC2SC(=O)NC2=O)cc1 (centres undefined)	7	53*	2	0	-1	-8	66*
COc1ccc(S(=O)(=O)Nc2ccc(Cl)cn2)cc1	0	-1	0	-7	2	1	.
CC1CCC2(CCC(=O)N2CCCOC(=O)Nc2cccc(C(F)(F)F)c2)CC1 (centres undefined)	.	-2	.	7	.	.	.
